Test results: PubChem BioAssay (NCI)
This is part of a sample that, as a whole, favours compounds with a hit. Of some 79,000 tested, about 15% had one in any assay. Activity calls are given as the source filed them. No stated cut-off is given here; in the data, active means growth inhibition above about 70%; inactive means the rest.

Key:
[1] = NCI Yeast Anticancer Drug Screen. Data for the rad52 strain (AID 147);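 further: 0% = growth of vehicle-treated control cultures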; conditions: S. cerevisiae rad52 mutant growth inhibition, stronger effect = higher value
Procedure, shortened: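 Screen used a yeast mutant impaired in DNA repair. After compound exposure, growth was measured. Values reflect inhibition compared with vehicle-treated cells.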

[2] = NCI Yeast Anticancer Drug Screen. Data for the wt1 strain (AID 149);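 further: 0% = growth of vehicle-treated wt1 cultures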; conditions: S. cerevisiae wt1 strain (SPY 50644) growth inhibition, stronger effect = higher value
Procedure, shortened: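 Growth inhibition read against vehicle controls after compound exposure of the wt1 yeast strain.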

[3] = NCI Yeast Anticancer Drug Screen. Data for the rad50EPP+ strain (AID 151);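 further: 0% = growth of vehicle-treated control cultures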; conditions: S. cerevisiae rad50 mutant strain, stronger effect = higher value
Procedure, shortened: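 Exposing the rad50EPP+ strain to each compound, growth was compared with vehicle-only cultures to give inhibition.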

[4] = NCI Yeast Anticancer Drug Screen. Data for the mgt1 strain (AID 153); conditions: S. cerevisiae mgt1 mutant growth inhibition, stronger effect = higher value
Procedure, shortened: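 Genetically defined yeast (mgt1) treated with compound; inhibition of growth expressed against vehicle-treated controls.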

[5] = NCI Yeast Anticancer Drug Screen. Data for the rad50 strain (AID 155);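 further: 0% = growth of vehicle-only cultures of the same strain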; conditions: S. cerevisiae rad50 strain growth inhibition, stronger effect = higher value
Procedure, shortened: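 Readout: growth inhibition relative to vehicle-treated cultures. Compound exposure was carried out in a genetically defined yeast strain deficient in DNA damage repair.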

[6] = NCI Yeast Anticancer Drug Screen. Data for the mec2-1 strain (AID 157); conditions: S. cerevisiae mec2-1 strain, stronger effect = higher value
Procedure, shortened: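 Readout is yeast growth inhibition, normalised to vehicle-treated controls, in the mec2-1 strain exposed to compound.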

[7] = NCI Yeast Anticancer Drug Screen. Data for the rad14 strain (AID 159);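 further: 0% = growth of vehicle-treated control cultures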; conditions: S. cerevisiae rad14 strain growth inhibition, stronger effect = higher value
Procedure, shortened: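 Growth inhibition vs vehicle controls; genetically altered yeast strain (DNA damage repair defect) treated with test compounds.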

[8] = NCI Yeast Anticancer Drug Screen. Data for the sgs1 mgt1 strain (AID 161);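 further: 0% = growth of cultures given vehicle only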; conditions: S. cerevisiae sgs1 mgt1 strain, stronger effect = higher value
Procedure, shortened: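 Percent growth inhibition was derived by comparing compound-exposed mutant yeast with vehicle-exposed cultures. The strain carries alterations in DNA damage repair.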

[9] = NCI Yeast Anticancer Drug Screen. Data for the CLN2oe strain (AID 163);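 further: 0% = growth of vehicle-only control cultures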; conditions: S. cerevisiae CLN2oe strain, stronger effect = higher value
Procedure, shortened: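 Values reflect how much compound exposure reduced yeast growth, referenced to vehicle-exposed cells. Assay organism is a strain with a defined genetic change affecting cell-cycle control.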

[10] = NCI Yeast Anticancer Drug Screen. Data for the cln2 rad14 strain (AID 165);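 further: 0% = growth equal to vehicle treated cultures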; conditions: S. cerevisiae cln2 rad14 strain, stronger effect = higher value
Procedure, shortened: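 Relative to vehicle controls, growth inhibition of compound-treated cln2 rad14 yeast was recorded.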

[11] = NCI Yeast Anticancer Drug Screen. Data for the bub3 strain (AID 167); conditions: S. cerevisiae bub3 mutant strain, stronger effect = higher value
Procedure, shortened: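 Readout: yeast growth inhibition, expressed relative to vehicle-only wells. The test organism is a mutant strain from a panel with lesions in DNA repair or checkpoint genes.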

[12] = NCI Yeast Anticancer Drug Screen. Data for the wt2 strain (AID 169);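 further: 0% = growth of vehicle-treated yeast cultures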; conditions: S. cerevisiae wt2 strain growth inhibition, stronger effect = higher value
Procedure, shortened: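 Values express reduction in yeast growth under compound treatment, referenced to vehicle-treated cells.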

[13] = NCI Yeast Anticancer Drug Screen. Data for the mlh1 strain (AID 171);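 further: 0% = growth of vehicle-treated control cultures of the same strain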; conditions: S. cerevisiae mlh1 strain growth inhibition, stronger effect = higher value
Procedure, shortened: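 Steps: expose the defined-mutant yeast strain to compound; expose a parallel culture to vehicle; measure growth; express compound effect as inhibition relative to the vehicle culture.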

[14] = NCI Yeast Anticancer Drug Screen. Data for the sgs1 strain (AID 173);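 further: 0% = growth of vehicle-only control cultures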; conditions: S. cerevisiae sgs1 mutant, stronger effect = higher value
Procedure, shortened: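 Treat defined-mutant yeast with compound; measure growth; calculate inhibition relative to vehicle-treated cells.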

[15] = NCI Yeast Anticancer Drug Screen. Data for the mlh1 rad18 strain (AID 175); conditions: S. cerevisiae mlh1 rad18 strain growth inhibition, stronger effect = higher value
Procedure, shortened: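 Test agents were incubated with a yeast strain of defined genotype (DNA damage repair defect). Inhibition of growth was derived by comparison with vehicle-exposed cultures.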

[16] = NCI Yeast Anticancer Drug Screen. Data for the rad18 strain (AID 177); conditions: S. cerevisiae rad18 mutant growth inhibition, stronger effect = higher value
Procedure, shortened: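 A genetically defined yeast mutant impaired in DNA damage repair was treated with test compounds, then its growth was measured against cultures receiving vehicle alone.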

[17] = at 5.0 µM (retest, dose inferred, filed as 0.5)
[18] = at 50.0 µM (retest, dose inferred, filed as 5.0)

Measured: growth inhibition

S=C(N/N=C/c1ccccn1)Nc1ccc(Cl)cc1
active: [5]; [18] 95% | [6]; [17] 71% | [6]; [18] 95% | [7]; at 100.0 µM 80% | [8]; [18] 96% | [8]; at 50.0 µM 83.8% | [9]; at 100.0 µM 79% | [10]; [18] 90% | [10]; at 50.0 µM 71.9% | [11]; [18] 96% | [11]; at 50.0 µM 79.6% | [15]; [18] 95% | [15]; at 50.0 µM 78.8%
inactive: [1]; at 1.2 µM -5% | [1]; at 3.7 µM -5% | [1]; at 11.0 µM -3% | [1]; at 33.0 µM 15% | [1]; at 100.0 µM 59% | [2]; at 1.2 µM -7% | [2]; at 3.7 µM -5% | [2]; at 11.0 µM -5% | [2]; at 33.0 µM 8% | [2]; at 100.0 µM 42% | [3]; at 1.2 µM -3% | [3]; at 3.7 µM -3% | [3]; at 11.0 µM 1% | [3]; at 33.0 µM -6% | [3]; at 100.0 µM -12% | [4]; at 1.2 µM -7% | [4]; at 3.7 µM -7% | [4]; at 11.0 µM 9% | [4]; at 33.0 µM 16% | [4]; at 100.0 µM 59% | [5]; at 1.2 µM -5% | [5]; at 3.7 µM -7% | [5]; [17] -7% | [5]; at 11.0 µM -27% | [5]; at 33.0 µM 19% | [5]; at 50.0 µM 55.5% | [5]; at 100.0 µM 59% | [6]; at 1.2 µM -5% | [6]; at 3.7 µM -6% | [6]; at 11.0 µM -3% | [6]; at 33.0 µM 10% | [6]; at 50.0 µM 56.2% | [6]; at 100.0 µM 63% | [7]; at 1.2 µM -3% | [7]; at 3.7 µM 0% | [7]; at 11.0 µM 0% | [7]; at 33.0 µM 27% | [8]; [17] 27% | [9]; at 1.2 µM -3% | [9]; at 3.7 µM -14% | [9]; at 11.0 µM -12% | [9]; at 33.0 µM 11% | [10]; [17] 38% | [11]; at 1.2 µM -5% | [11]; at 3.7 µM 0% | [11]; [17] 19% | [11]; at 11.0 µM -2% | [11]; at 33.0 µM -3% | [11]; at 100.0 µM 49% | [12]; at 1.2 µM -6% | [12]; at 3.7 µM -6% | [12]; at 11.0 µM -4% | [12]; at 33.0 µM 9% | [12]; at 100.0 µM 39% | [13]; at 1.2 µM -5% | [13]; at 3.7 µM -9% | [13]; at 11.0 µM -5% | [13]; at 33.0 µM 12% | [13]; at 100.0 µM 51% | [14]; at 1.2 µM -5% | [14]; at 3.7 µM -4% | [14]; at 11.0 µM -2% | [14]; at 33.0 µM 22% | [14]; at 100.0 µM 66% | [15]; [17] 44%

NC(=NCc1ccccc1)N/N=C\c1ccnc2ccccc12
inactive: [1]; at 1.2 µM 0% | [1]; at 3.7 µM -3% | [1]; at 11.0 µM 0% | [1]; at 33.0 µM 0% | [1]; at 100.0 µM 32% | [2]; at 1.2 µM -1% | [2]; at 3.7 µM -1% | [2]; at 11.0 µM -2% | [2]; at 33.0 µM 0% | [2]; at 100.0 µM 2% | [3]; at 1.2 µM -2% | [3]; at 3.7 µM 0% | [3]; at 11.0 µM 1% | [3]; at 33.0 µM 1% | [3]; at 100.0 µM 4% | [4]; at 1.2 µM -4% | [4]; at 3.7 µM -3% | [4]; at 11.0 µM 0% | [4]; at 33.0 µM 3% | [5]; at 1.2 µM 1% | [5]; at 3.7 µM 2% | [5]; [17] -2% | [5]; at 11.0 µM 4% | [5]; at 33.0 µM 7% | [5]; [18] 46% | [5]; at 50.0 µM 36% | [5]; at 100.0 µM 39% | [6]; at 1.2 µM -1% | [6]; at 3.7 µM 0% | [6]; [17] 2% | [6]; at 11.0 µM -1% | [6]; at 33.0 µM 7% | [6]; [18] 56% | [6]; at 50.0 µM 48.8% | [6]; at 100.0 µM 27% | [7]; at 1.2 µM 0% | [7]; at 3.7 µM 3% | [7]; at 11.0 µM 12% | [7]; at 33.0 µM 36% | [7]; at 100.0 µM 61% | [8]; [17] -6% | [8]; at 50.0 µM 66.3% | [9]; at 1.2 µM -6% | [9]; at 3.7 µM -6% | [9]; at 11.0 µM 1% | [9]; at 33.0 µM 22% | [10]; [17] 9% | [10]; [18] 62% | [10]; at 50.0 µM 21.1% | [11]; at 1.2 µM 0% | [11]; at 3.7 µM 0% | [11]; [17] -5% | [11]; at 11.0 µM 1% | [11]; at 33.0 µM 13% | [11]; [18] 60% | [11]; at 50.0 µM 22.4% | [11]; at 100.0 µM 56% | [12]; at 1.2 µM -2% | [12]; at 3.7 µM -3% | [12]; at 11.0 µM -1% | [12]; at 33.0 µM -1% | [12]; at 100.0 µM 38% | [13]; at 1.2 µM -2% | [13]; at 3.7 µM -1% | [13]; at 11.0 µM 2% | [13]; at 33.0 µM 10% | [13]; at 100.0 µM 52% | [14]; at 1.2 µM -1% | [14]; at 3.7 µM 0% | [14]; at 11.0 µM 1% | [14]; at 33.0 µM 13% | [14]; at 100.0 µM 61% | [15]; [17] 3% | [15]; [18] -21% | [15]; at 50.0 µM 44.4% | [16]; at 1.2 µM -2% | [16]; at 3.7 µM -3% | [16]; at 11.0 µM 0% | [16]; at 33.0 µM 5% | [16]; at 100.0 µM 28%
active: [4]; at 100.0 µM 76% | [8]; [18] 75% | [9]; at 100.0 µM 70%
